This is part of a sample that, as a whole, favours compounds with a hit. Of some 83,000 tested, about 20% had one in any assay.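 Single-concentration screen, 48 h exposure, 96-well plates. Endpoint: percent growth. Below 10 = active.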 A number with no mark means an inactive call. Activity calls are given as the source filed them.

What all share (experiment): NCI-60 one-dose screen, 48 h (100 = growth as untreated, 0 = no growth, -100 = all killed)
Holding throughout (details): 10 µM unless noted

The test system of test [1] is SR leukemia.
The test system of test [2] is OVCAR-8 ovarian.
Test [3] concerns OVCAR-5 ovarian.
Test [4] deals with OVCAR-4 ovarian.
Test [5] relates to SK-OV-3 ovarian.
Test [6] has as its system IGROV1 ovarian.
In test [7] the test system is OVCAR-3 ovarian.
In test [8] the test system is HS 578T breast.
Test [9] deals with NCI/ADR-RES ovarian.
Test [10] concerns T-47D breast.
Test [11] has as its system BT-549 breast.
Test [12] relates to SW-620 colon.
Test [13] has as its system MCF7 breast.
Test [14] deals with HCT-116 colon.
Test [15] concerns HCC-2998 colon.
In test [16] the test system is KM12 colon.
For test [17], the system named is MDA-MB-435 melanoma.

For the molecule `O=C(CCN1C(=O)/C(=C/c2ccc(O)cc2)SC1=S)Nc1ccc(Cl)cc1`, the growth in test [1] was 110%; in test [2] it was 97%; in [3], 95.6%; in test [4] it was 91.1%; in test [5], 71.8%; in test [6], 79.7%. Also, the growth was 99.4% in test [7]; 92.8% in test [8]; 104% in test [9]; 102% in [10]; 99.8% in [11]; 101% in test [12]. The growth is 89% in test [13], 92.2% in test [14], 115% in [15] and 97.7% in [16].

Take `O=C(CCN1C(=O)/C(=C/c2ccc(O)cc2)SC1=S)Nc1ccccc1`: the growth in test [1] is 119%; in [2], 94.6%; in test [3], 106%; in test [4] it was 89.6%; in [5], 65.9%; in [6], 94.6%. Besides, the growth in [7] was 108%; in test [8], 93.3%; in test [9] it was 99.1%; in test [10], 104%; in test [11], 93.1%; in test [12] it was 102%. The growth in test [13] was 96.6%; in test [14], 98.2%; in test [15], 111%; in [16], 99.1%.

Take `CCCCCCn1c(-c2ccc(C(=O)O/N=C(\N)c3ccc(OC)cc3)cc2)nc(-c2ccccc2)c1-c1ccccc1`: the growth in test [1] was -37.5% (active); in test [2], 1.03% (active); in test [3], 25.5%; in test [4], 7.82% (active); in test [5] it was 77.9%; in test [6] it was -68.1% (active). Moreover, the growth in test [7] is 18%; in test [8], -20.4% (active); in [9] it was -36.9% (active); in test [10], -30.4% (active); in test [11], -2.06% (active); in test [12] it was -1.32% (active). Further, the growth in test [13] is -39.3% (active); in test [14], -56.1% (active); in test [15] it was 3.48% (active); in test [16] it was 15.7%.

In the case of `O=c1c2cc(F)ccc2sc2c(N3CCCCC3)nc3ccccc3c12`, the growth is 121% in [1]; 99.6% in test [2]; 98.4% in test [3]; 116% in [4]; 103% in test [5]; 101% in [6]. For the same molecule, the growth was 110% in test [7]; 105% in test [8]; 105% in test [10]; 90.3% in test [11]; 107% in test [17]; 104% in test [12]. Moreover, the growth in [13] is 95.8%; in [14], 90.9%; in test [15] it was 101%; in [16], 105%.

As to `COC1=C(C)C(=O)c2c(c(CCCl)c3n2CCC3OC(C)=O)C1=O` (centres undefined), the growth in test [1] is 1.94% (active); in [2], 10.2%; in test [3], 4.93% (active); in test [4], 72%; in [5] it was -21.6% (active); in test [7], -23.3% (active). The growth in test [8] is -22.9% (active); in test [9], 8.95% (active); in test [10] it was 60.6%; in [11], -48.2% (active); in test [17], -58% (active); in test [12] it was 3.87% (active). Further, the growth in [13] is -39.9% (active); in test [14], -19.7% (active); in test [15], -48.1% (active); in test [16], -18.6% (active).

For the molecule `Cc1cccc2c3c(sc12)C(c1ccc(Cl)cc1)C(C#N)=C(N)O3` (centres undefined), the growth in [1] is 15.8%; in test [2], 22.2%; in test [3], 23.3%; in test [4] it was 58.4%; in test [5] it was 60.1%; in test [6] it was 23.8%. In addition, the growth in test [7] was -17.3% (active); in [8] it was 15.9%; in test [9] it was 9.13% (active); in test [10], 45.9%; in [11], 17.9%; in [12], 26.9%. The growth was 9.7% (active) in test [13], 14.2% in test [14], 18.3% in test [15] and 9.62% (active) in [16].

Turning to `CC(C)OC(=O)Nc1ccc(-c2nc(-c3cccc(OCCN4CCOCC4)c3)c(-c3ccnc(Br)c3)[nH]2)cc1`, the growth is -14.6% (active) in test [1]; 38.9% in test [2]; 55.6% in test [3]; 54% in test [4]; 12.2% in [5]; 45.7% in [6]. Besides, the growth in test [7] is 45.1%; in test [8], -33% (active); in [9], 57.1%; in [10], 31.2%; in [11] it was 42.1%; in test [12] it was 19.9%. The growth in [13] was -9.12% (active); in [14], 22.3%; in [15], 29.4%; in test [16] it was 10.4%.

Turning to `Cc1cccc2c1S/C(=C/c1ccc([N+](=O)[O-])cc1)C2=O`, the growth was 86.8% in [1]; 105% in test [2]; 41.3% in test [3]; 112% in test [4]; 88.2% in [5]; 82.7% in test [6]. For the same molecule, the growth in [7] was 105%; in [8] it was 99.7%; in test [10], 85%; in test [11] it was 124%; in [12], 30.2%; in test [13], 9.54% (active). The growth was 17.1% in test [14], 122% in test [15] and 107% in [16].

Consider `Cc1c(C(=O)NCCCc2ccccc2)sc2ncc(-c3ccc(Br)cc3)n12`, for which the growth in test [1] was 106%; in [2], 105%; in [3] it was 107%; in test [4], 111%; in test [5] it was 99.5%; in test [6] it was 100%. In addition, the growth in [7] was 112%; in test [8] it was 104%; in [9], 107%; in [10] it was 103%; in test [11], 110%; in test [12] it was 105%. In addition, the growth is 94.3% in test [13], 104% in test [14], 110% in test [15] and 100% in test [16].

For `CCOC(=O)c1sc2ncc(-c3ccc(C)cc3)n2c1C`, the growth in [1] is 112%; in [2], 94.7%; in [3], 95.9%; in test [4], 95.4%; in test [5], 81.3%; in [6] it was 71.3%. The growth in [7] is 97.2%; in test [8], 96.7%; in test [9] it was 92.9%; in test [10], 89%; in test [11] it was 107%; in test [12], 93.4%. For the same molecule, the growth in [13] was 86.7%; in [14], 93%; in test [15] it was 93.3%; in test [16] it was 86.6%.

Source of the values: PubChem BioAssay (NCI).
